{"source": "PubChem BioAssay (NCI)", "note": "About 83,000 compounds went through this panel and 20% of them were active in at least one assay; those are over-represented in the sample as a whole.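 Cell lines were cultured in 96-well plates, exposed to a single compound concentration, and assessed for percent growth 48 hours later.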 A number with no mark means an inactive call. Active and inactive are the calls of the source. How the source made its calls: active means growth percent below 10; inactive means the rest."}
{"test_system": "RXF 393 renal", "assay": "NCI-60 one-dose screen, 48 h (100 = growth as untreated, 0 = no growth, -100 = all killed)", "settings": "10 µM unless noted"}
{"compound": "Cc1[nH]c(C(=O)Nc2ccccc2OCc2cccc(C(=O)NCCN)c2)cc1Cl", "growth": "96.3%"}
{"compound": "O=C(/C=C/Nc1ccc(S(=O)(=O)Nc2ncccn2)cc1)c1ccc(N=Cc2c(O)[nH]c3ccccc23)cc1", "growth": "113%"}
{"compound": "Nc1cc(C(=O)N/N=C\\c2ccc(OC(F)F)c(OC3CCCC3)c2)nn1CC(O)c1ccccc1", "note": "(configuration not stated)", "growth": "96.3%"}
{"compound": "Cc1ccc(C(=O)Nc2ccc(CNCCN3CCOCC3)c(C(F)(F)F)c2)cc1C#Cc1cnc2cccnn12", "growth": "-54.2% (active)"}
{"compound": "COc1cc2c3c(cc4c5c(ccc4c3c1OC)OCO5)N(CCN(C)C)C2=O", "growth": "-88.5% (active)"}
{"compound": "Cc1ccc2c(n1)C(=O)C(Cl)=C(Nc1cccc(C)c1C)C2=O", "growth": "7.14% (active)"}
{"compound": "CN(C)CC(=O)Nc1nc(-c2cccc(NS(=O)(=O)c3cccc4c(N(C)C)cccc34)c2)cs1", "growth": "88.5%"}
{"compound": "COc1ccc(NC2=C(Br)C(=O)C(C)=C(C)C2=O)cc1OC", "growth": "104%"}
{"compound": "COc1cccc2c1[C@H](OC)[C@]13O[C@@]1(C2=O)[C@H](O)[C@H](C)[C@@](O)(C(=O)[C@@H]1O[C@H]1C)[C@@H]3O", "growth": "-77.3% (active)"}
{"compound": "O=C(CCCCCCNC(=O)C(O)(O)C(F)(F)F)Nc1ncc(-c2ccccc2)s1", "growth": "-48.5% (active)"}
{"compound": "Cc1ccc(-c2nc(SCC(=O)c3ccccc3)nc(Nc3ccc(S(N)(=O)=O)cc3)c2C#N)cc1", "growth": "51.7%"}
{"compound": "NC(=O)c1c(NC(=O)c2ccc(C(F)(F)F)cc2)sc2c1CCC(=O)C2", "growth": "-5.39% (active)"}
{"test_system": "SF-268 CNS", "assay": "NCI-60 one-dose screen, 48 h (100 = growth as untreated, 0 = no growth, -100 = all killed)", "settings": "10 µM unless noted"}
{"compound": "CCCC/C(=C\\c1ccc(O)c(O)c1)C(=O)NC(Cc1ccccc1)C(=O)C(=O)NCCc1ccc(OC)cc1", "note": "(configuration not stated)", "growth": "92%"}
{"compound": "CCN(CC)c1ccc(/C=N/NC(=O)c2ccc(NS(C)(=O)=O)cc2)cc1", "growth": "32%"}
{"compound": "Cc1ccc(C)c(NC2=C(Cl)C(=O)c3nc(C)ccc3C2=O)c1", "growth": "-1.66% (active)"}
{"compound": "O=C(CSc1nnc(-c2cccs2)n1-c1ccccc1)Nc1ccccc1F", "growth": "93.7%"}
{"compound": "Cc1ccc(CSC2=C(Cl)CN(c3ccc(Cl)cc3)C2=O)cc1", "growth": "108%"}
{"compound": "Cn1ncc2c(C(=O)c3ccc(F)cc3)nc(C(C)(C)C)nc21", "growth": "97.3%"}
{"compound": "O=C(CSc1nc2ccccc2c(=O)n1-c1ccccc1)N/N=C/c1ccc(Oc2ccc(Cl)cc2)cc1", "growth": "87.1%"}
{"compound": "Cc1cccc(N2CCN(C3=C(Cl)C(=O)c4ncccc4C3=O)CC2)c1", "growth": "82.9%"}
{"compound": "N/C(=N\\C(N)=N\\c1nc2ccccc2s1)c1ccc(Cl)cc1", "growth": "93%"}
{"compound": "N#Cc1nc(-c2ccccc2)oc1N1CCC(C2(C(F)(F)F)N=N2)CC1", "growth": "101%"}
{"compound": "CC(C)(C)c1cc(NC(=O)Nc2ccc(-c3cn4c5c(sc4n3)CCc3cn(CCCN4CCCCC4)cc3-5)cc2)no1", "growth": "-58.2% (active)"}
{"compound": "Cc1csc(/N=C(N)/N=C(\\N)c2cccc(Br)c2)n1", "growth": "91.7%"}
{"compound": "Cc1cc2nc(C(Cl)Cl)nc(-c3ccc(S(=O)(=O)N(C)C)cc3)n2n1", "growth": "67.6%"}
{"compound": "C#Cc1nc(/C=C\\CCCCCCC(=O)NO)cs1", "growth": "79.4%"}
{"compound": "O=C1C(SCc2ccccc2)=C(Cl)CN1c1ccccc1", "growth": "105%"}
{"compound": "CN1c2ccccc2Sc2cc(/C=N/Nc3ccnc4cc(Cl)ccc34)ccc21", "growth": "99.4%"}
{"compound": "NS(=O)(=O)c1ccc(CCn2c(-c3ccc(C(=O)O)cc3)nc(-c3ccccc3)c2-c2ccccc2)cc1", "growth": "93.8%"}
{"compound": "CCCc1cc2cc(-n3nc(CC)c4c3CC(C)(C)CC4=O)cc(NC3CCC(O)CC3)c2c(=O)[nH]1", "note": "(configuration not stated)", "growth": "49.3%"}
{"compound": "O=S(=O)(NCCCNc1nccc(-c2[nH]c(-c3ccccc3)nc2-c2ccc(F)c(O)c2)n1)c1cccc(F)c1", "growth": "103%"}
{"compound": "CCCCCCNC(=O)Oc1ccc(/C(=C(/C)c2ccc(OC)cc2)c2ccc(OCCN3CCCCCC3)cc2)cc1", "growth": "60.3%"}
{"compound": "CCOC(=O)Nc1ccc2c(ccn2C(=O)c2cccc(F)c2)c1", "growth": "65.8%"}
{"compound": "O=C(CCCCCCNC(=O)C(O)(O)C(F)(F)F)Nc1ccc(Cl)cc1", "growth": "22%"}
{"compound": "CCS(=O)(=O)Nc1ccc(C(=O)CC2(O)C(=O)Nc3ccccc32)cc1", "note": "(configuration not stated)", "growth": "97.3%"}
{"compound": "COc1cccc(N2CCN(C3=C(Cl)C(=O)c4ncccc4C3=O)CC2)c1", "growth": "84.1%"}
{"compound": "Nn1c(=O)n(-c2cccc(C(F)(F)F)c2)c(=O)c2cc(-c3ccc(F)cc3F)ccc21", "growth": "17.8%"}
{"compound": "CC(=O)N1N=C(c2cc3ccccc3oc2=O)CC1c1cn(-c2ccccc2)nc1-c1ccc(C)cc1", "note": "(configuration not stated)", "growth": "98.7%"}
{"compound": "NS(=O)(=O)c1cccc(Nc2nc(SCC(=O)c3ccc(Cl)cc3)nc3c2CCC3)c1", "growth": "82.8%"}
{"compound": "O=C(CCCCCCNC(=O)c1csc(Br)n1)NO", "growth": "69.4%"}
{"compound": "Cc1[nH]c(C(=O)Nc2ccccc2OCc2cccc(C(=O)NCCN)c2)cc1Cl", "growth": "88.3%"}
{"compound": "O=C(/C=C/Nc1ccc(S(=O)(=O)Nc2ncccn2)cc1)c1ccc(N=Cc2c(O)[nH]c3ccccc23)cc1", "growth": "112%"}
{"compound": "Nc1cc(C(=O)N/N=C\\c2ccc(OC(F)F)c(OC3CCCC3)c2)nn1CC(O)c1ccccc1", "note": "(configuration not stated)", "growth": "100%"}
{"compound": "Cc1ccc(C(=O)Nc2ccc(CNCCN3CCOCC3)c(C(F)(F)F)c2)cc1C#Cc1cnc2cccnn12", "growth": "15.6%"}
{"compound": "COc1cc2c3c(cc4c5c(ccc4c3c1OC)OCO5)N(CCN(C)C)C2=O", "growth": "5.2% (active)"}
{"compound": "Cc1ccc2c(n1)C(=O)C(Cl)=C(Nc1cccc(C)c1C)C2=O", "growth": "2.79% (active)"}
{"compound": "CN(C)CC(=O)Nc1nc(-c2cccc(NS(=O)(=O)c3cccc4c(N(C)C)cccc34)c2)cs1", "growth": "96.4%"}
{"compound": "COc1ccc(NC2=C(Br)C(=O)C(C)=C(C)C2=O)cc1OC", "growth": "95.3%"}
{"compound": "COc1cccc2c1[C@H](OC)[C@]13O[C@@]1(C2=O)[C@H](O)[C@H](C)[C@@](O)(C(=O)[C@@H]1O[C@H]1C)[C@@H]3O", "growth": "-24.7% (active)"}
{"compound": "O=C(CCCCCCNC(=O)C(O)(O)C(F)(F)F)Nc1ncc(-c2ccccc2)s1", "growth": "1.35% (active)"}
{"compound": "Cc1ccc(-c2nc(SCC(=O)c3ccccc3)nc(Nc3ccc(S(N)(=O)=O)cc3)c2C#N)cc1", "growth": "76.7%"}
{"compound": "NC(=O)c1c(NC(=O)c2ccc(C(F)(F)F)cc2)sc2c1CCC(=O)C2", "growth": "13.2%"}
